Records with an inconclusive call do not appear. Active and inactive are the calls of the source. Rule for the calls, unless noted: active = hit-call score of the fitted dose curve at least 0.9, where 1 is the maximum; inactive = score below 0.9.
What was measured:
[1] = APR_HepG2_CellCycleArrest_1hr: Apredica 1-hour HepG2 Assay for Cell Cycle Arrest (AID 2282666); conditions: high-content imaging, actives raise or lower the signal
Outline: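 Cell cycle arrest scored from nuclear DNA content (Hoechst 33342) using high-content imaging of fixed HepG2 cells after 1 h treatment across 0.39–200 uM, in duplicate. Gain or loss fitted relative to 0.5% DMSO.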

[2] = ACEA_ER_80hr: ACEA Biosciences xCELLigence Real-Time Cell Analysis on Estrogen Receptor Agonism for Proliferation (AID 2282667; active = hit-call score of the fitted dose curve at least 0.9, where 1 is the maximum); conditions: T47D proliferation, impedance (xCELLigence), 80 h
Outline: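 Real-time electrical impedance tracked growth of the human breast line T47D, with the 80 h post-dosing value used. Dosing spanned eight 1:4 steps down from a 100 uM final top concentration, run in duplicate.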

[3] = APR_HepG2_CellLoss_1hr: Apredica 1-hour HepG2 Assay for Cell Loss (AID 2282668); conditions: high-content imaging;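 note: curves fitted both ways against DMSO so gain or loss of cells counts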
Outline: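 Cell number comes from high-content imaging of Hoechst-labelled nuclei in fixed HepG2 cells. Cells were exposed for 1 h to ten concentrations from 0.39 to 200 uM in 0.5% DMSO. Gain or loss was fitted against DMSO controls.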

[4] = APR_HepG2_MicrotubuleCSK_1hr: Apredica 1-hour HepG2 Assay for Microtubule CSK Stabilty (AID 2282669); conditions: HepG2 microtubule cytoskeleton imaging, actives raise or lower the signal
Outline: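 Alpha-tubulin immunofluorescence, imaged by automated high-content microscopy with Hoechst nuclear segmentation, measured cytoskeletal change after 1 h dosing of HepG2 at 0.39–200 uM in 0.5% DMSO. Activity fitted in both directions relative to DMSO.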

[5] = APR_HepG2_p53Act_1hr: Apredica 1-hour HepG2 Assay for p53 Activation (AID 2282671); conditions: high-content imaging, actives raise or lower the signal
Outline: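 After 1 h exposure (0.39–200 uM, 0.5% DMSO final, duplicates), fixed HepG2 cells were labelled with anti-p53 antibody plus Hoechst nuclear stain. Fluorescence quantified by automated 20x imaging; changes fitted in both directions against DMSO.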

[6] = APR_HepG2_P-H2AX_1hr: Apredica 1-hour HepG2 Assay for H2AX Phosphorylation (AID 2282673); conditions: high-content imaging, actives raise or lower the signal
Outline: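 Phospho-H2A.x immunofluorescence (1:200, FITC secondary) plus Hoechst nuclear stain, quantified by high-content imaging in HepG2 after 1 hr compound exposure. Ten concentrations, 0.39 to 200 uM, in duplicate with 0.5% DMSO; fit both directions against DMSO.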

[7] = APR_HepG2_MitoMass_1hr: Apredica 1-hour HepG2 Assay for Mitochondrial Mass (AID 2282674); conditions: high-content imaging, actives raise or lower the signal
Outline: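 Mitochondrial mass is taken from MitoTracker Red CMXRos (250 nM, 30 min, pre-fixation) fluorescence imaged at 20x in HepG2 cells. Exposure lasted 1 hr across ten concentrations, 0.39 to 200 uM, 0.5% DMSO; DMSO baseline, bidirectional fitting.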

[8] = APR_HepG2_MitoMembPot_1hr: Apredica 1-hour HepG2 Assay for Mitochondrial Membrane Potential (AID 2282675); conditions: imaging, actives raise or lower the signal
Outline: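 Mitochondrial membrane potential read as MitoTracker Red CMXRos intensity by automated imaging of fixed HepG2 cells. Dye at 250 nM for 30 min pre-fixation; compounds 0.39 to 200 uM for 1 hour, duplicate wells, 0.5% DMSO.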

[9] = APR_HepG2_CellCycleArrest_24hr: Apredica 24-hour HepG2 Assay for Cell Cycle Arrest (AID 2282905); conditions: imaging, actives raise or lower the signal;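 note: cell cycle arrest scored as ratio of 2N to 4N nuclear DNA content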
Outline: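 Readout: Hoechst 33342 nuclear DNA content by high-content fluorescent imaging, six images/well, 20x. Human HepG2 liver cells, 24 hr compound exposure, 0.39–200 uM, final DMSO 0.5% v/v. Gain or loss fitted relative to DMSO baseline.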

[10] = APR_HepG2_CellLoss_24hr: Apredica 24-hour HepG2 Assay for Cell Loss (AID 2282908); conditions: high-content imaging;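 for AC50: fit in both directions so a hit may be cell loss or gain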
Outline: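 Read-out: Hoechst 33342-stained nuclei counted by automated fluorescence imaging after formaldehyde fixation and Triton permeabilization. Ten concentrations, 0.39 to 200 uM, duplicate wells, 0.5% DMSO final. Gain or loss of signal fitted relative to DMSO baseline.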

[11] = APR_HepG2_MicrotubuleCSK_24hr: Apredica 24-hour HepG2 Assay for Microtubule CSK Stabilty (AID 2282909); conditions: HepG2 microtubule cytoskeleton imaging, actives raise or lower the signal
Outline: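 Read-out: alpha-tubulin immunofluorescence intensity by automated high-content imaging of fixed HepG2 cells after 24 h compound treatment. Ten concentrations, 0.39 to 200 uM, in duplicate; DMSO 0.5% v/v. Taxol positive control; DMSO-normalized bidirectional curve fitting.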

[12] = APR_HepG2_MitoticArrest_24hr: Apredica 24-hour HepG2 Assay for Mitotic Arrest (AID 2282910); conditions: high-content imaging, actives raise or lower the signal
Outline: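 HepG2, 24 hr dosing, 0.39–200 uM, 0.5% DMSO final. Formaldehyde-fixed, Triton-permeabilised, anti-phospho-histone H3 plus Hoechst. ArrayScan imaging at 20x; bidirectional fit vs DMSO baseline.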

[13] = APR_HepG2_MitoMembPot_24hr: Apredica 24-hour HepG2 Assay for Mitochondrial Membrane Potential (AID 2282911); conditions: imaging, actives raise or lower the signal
Outline: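 Cells are dosed for 24 hr across 0.39 to 200 uM with solvent held at 0.5% DMSO. They are then stained with 250 nM MitoTracker Red CMXRos for 30 min, fixed in 3.7% formaldehyde and imaged.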

[14] = APR_HepG2_MitoMass_24hr: Apredica 24-hour HepG2 Assay for Mitochondrial Mass (AID 2282912); conditions: high-content imaging, actives raise or lower the signal
Outline: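 HepG2, 24 hr dosing, 10 concentrations 0.39–200 uM in duplicate, DMSO 0.5% final. MitoTracker Red CMXRos 250 nM, 30 min pre-fix; 3.7% formaldehyde fix. Imaging-based fluorescence intensity; gain/loss fit vs DMSO baseline.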

[15] = APR_HepG2_p53Act_24hr: Apredica 24-hour HepG2 Assay for p53 Activation (AID 2282913); conditions: high-content imaging, actives raise or lower the signal;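 note: p53 protein immunofluorescence averaged per cell in HepG2 with Hoechst nuclei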
Outline: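 Human HepG2 liver cells; 24 hr cpd treatment, 0.39–200 uM, 0.5% DMSO final. Fixed in 3.7% formaldehyde, permeabilized with 0.5% Triton X-100, stained with anti-p53/Cy5 plus Hoechst 33342. Six images per well at 20x; gain or loss vs DMSO.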

[16] = APR_HepG2_CellCycleArrest_72hr: Apredica 72-hour HepG2 Assay for Cell Cycle Arrest (AID 2282914); conditions: high-content imaging, actives raise or lower the signal
Outline: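 Read-out is Hoechst-stained nuclear DNA content measured by automated fluorescence imaging (20x, six images per well), fitted in both directions relative to DMSO. Human HepG2 liver cells received 0.39–200 uM compound for 72 hr at 0.5% v/v DMSO.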

[17] = APR_HepG2_StressKinase_1hr: Apredica 1-hour HepG2 Assay for Stress Kinase (AID 2282906); conditions: HepG2 stress kinase (phospho-c-Jun) imaging, actives raise or lower the signal
Outline: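 High-content imaging of phospho-c-Jun immunostaining (with Hoechst nuclear identification) after a 1 h exposure of HepG2 cells to 10 concentrations from 0.39 to 200 uM, final DMSO 0.5%. Fitted bidirectionally against DMSO.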

[18] = APR_HepG2_NuclearSize_1hr: Apredica 1-hour HepG2 Assay for Nuclear Size (AID 2282670); conditions: high-content imaging, actives raise or lower the signal
Outline: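 Nuclear size measured by high-content imaging of Hoechst 33342 nuclear stain after formaldehyde fixation; human HepG2 line exposed 1 hr to compounds at 0.39–200 uM in 0.5% DMSO, with bidirectional curve fitting relative to DMSO.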

[19] = APR_HepG2_NuclearSize_24hr: Apredica 24-hour HepG2 Assay for Nuclear Size (AID 2282907); conditions: high-content imaging, actives raise or lower the signal
Outline: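 Read-out: nuclear diameter from Hoechst 33342 (2 ug/mL) imaging of fixed HepG2 cells, 20x, six fields/well. Compounds ran at 0.39–200 uM for 24 hr, 0.5% DMSO final. Gain or loss was fitted bidirectionally relative to the DMSO baseline.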

[20] = APR_HepG2_MitoticArrest_1hr: Apredica 1-hour HepG2 Assay for Mitotic Arrest (AID 2282672); conditions: high-content imaging, actives raise or lower the signal
Outline: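 Ten-point concentration series (0.39 to 200 uM, duplicates, 0.5% v/v DMSO) applied to human HepG2 liver cells for 1 hr. High-content imaging of phospho-histone H3 and Hoechst-stained nuclei after fixation and permeabilization; DMSO-normalised bidirectional fit.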

Measured: AC50

O=P(O)(O)CCCl
active: [1] 0.0713 µM
not listed: [17] | [18] | [19] | [20]
inactive: all other assays above

CN/C(=N\[N+](=O)[O-])NCc1cnc(Cl)s1
not listed: [8] | [18] | [19] | [20]
inactive: all other assays above

CC(C)NC(=O)N1CC(=O)N(c2cc(Cl)cc(Cl)c2)C1=O
not listed: [8] | [17] | [20]
inactive: all other assays above

O=C1C2CC=CCC2C(=O)N1SC(Cl)(Cl)Cl (stereo unspecified)
active: [6] 81.7 µM | [9] 33.4 µM | [19] 59.3 µM | [10] 54.6 µM | [11] 24.1 µM | [12] 30.1 µM | [15] 28.5 µM
not listed: [8] | [17] | [18]
inactive: all other assays above

O=c1n(Cl)c(=O)n(Cl)c(=O)n1Cl
not listed: [17] | [18] | [19] | [20]
inactive: all other assays above

N#Cc1c[nH]cc1-c1cccc2c1OC(F)(F)O2
active: [9] 26.9 µM | [10] 22.4 µM | [13] 53.6 µM | [16] 39.8 µM
not listed: [8] | [17]
inactive: all other assays above

CC(C)Nc1nc(Cl)nc(NC(C)C)n1
active: [13] 110 µM
not listed: [20]
inactive: all other assays above

COP(=S)(OC)SCn1nnc2ccccc2c1=O
active: [16] 100 µM
not listed: [8] | [17] | [18]
inactive: all other assays above

Source: PubChem BioAssay (EPA / NIEHS)
